Measured values: the supplement of paper PMC7366291
Where a name gives a salt, the structure may show the parent alone. ± gives the standard deviation of the averaged measurements.

system: Danio rerio Tg(wt1b:EGFP) embryo, pronephros; assay: pronephric angle neck segment to proximal convoluted tubule (mean of left and right), fold change vs DMSO control; higher = larger pronephric angle; conditions: 25 µM; exposure: 24-48 hpf
Procedure, shortened: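 Dechorionated Tg(wt1b:EGFP) zebrafish embryos were incubated at 28.5°C from 24 to 48 hpf with 25 μM compound in HEPES-buffered E3 containing 0.5% DMSO and 0.003% PTU. Distances and angles between 16 manually set points on maximum projections of dorsal pronephros images were measured in Fiji, with values over 2 SD from the feature mean excluded. Each feature is a fold change relative to the mean of same-day DMSO-treated embryos.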

In order of rising “pronephric angle neck segment” value:
1. CC1(C)S[C@@H]2[C@H](NC(=O)[C@H](NC(=O)N3CCNC3=O)c3ccccc3)C(=O)N2[C@H]1C(=O)O [Azlocillin sodium salt]  0.928 ± 0.015
2. OC(CCN1CCCC1)(c1ccccc1)C1CCCCC1 (stereo not given) [Procyclidine hydrochloride]  0.954 ± 0.035
3. O=C(NCC1CCCCN1)c1cc(OCC(F)(F)F)ccc1OCC(F)(F)F (stereo not given) [Flecainide acetate]  0.961 ± 0.023
4. Nc1nc(CC(=O)Nc2ccc(CCNC[C@H](O)c3ccccc3)cc2)cs1 [Mirabegron]  0.965 ± 0.014
5. CC(C)(Oc1ccc(CCNC(=O)c2ccc(Cl)cc2)cc1)C(=O)O [Bezafibrate]  0.966 ± 0.0086
6. Nc1ccc(O)c(C(=O)O)c1 [Mesalamine]  0.971 ± 0.018
7. CCN(CC)CCCC(C)Nc1c2ccc(Cl)cc2nc2ccc(OC)cc12 (stereo not given) [Quinacrine dihydrochloride hydrate]  0.971 ± 0.021
8. Cc1cn([C@H]2C=C[C@@H](CO)O2)c(=O)[nH]c1=O [Stavudine]  0.9729 ± 0.00098
9. CC(C)NC[C@H](O)COc1cccc2ccccc12 [(S)-propranolol hydrochloride]  0.9744 ± 0.0062
10. Cc1[nH]cnc1CN1CCc2c(c3ccccc3n2C)C1=O [Alosetron hydrochloride]  0.977 ± 0.015
11. CC(C)NNC(=O)c1ccncc1 [Iproniazide phosphate]  0.9788 ± 0.0054
12. CO/N=C(\C(=O)N[C@@H]1C(=O)N2C(C(=O)O)=C(C[N+]3(C)CCCC3)CS[C@H]12)c1csc(N)n1 [Cefepime hydrochloride]  0.9786 ± 0.003
13. C#CCN(C)CCCOc1ccc(Cl)cc1Cl [Clorgyline hydrochloride]  0.984 ± 0.047
14. CCCCC(C)(O)C/C=C/[C@H]1[C@H](O)CC(=O)[C@@H]1CCCCCCC(=O)OC (mixture of isomers) [Misoprostol]  0.985 ± 0.04
15. Cc1cccc(C)c1NC(=O)CN1CCN(CCCC(c2ccc(F)cc2)c2ccc(F)cc2)CC1 [Lidoflazine]  0.988 ± 0.13
16. CC(=O)NS(=O)(=O)c1ccc(N)cc1 [Sulfacetamide sodic hydrate]  0.9887 ± 0.0093
17. CC(=O)NCCCS(=O)(=O)O [Acamprosate calcium]  0.991 ± 0.053
18. C[C@@H]1C[C@H]2[C@@H]3CCC4=CC(=O)C=C[C@]4(C)[C@@]3(Cl)[C@@H](O)C[C@]2(C)[C@@]1(OC(=O)c1ccco1)C(=O)CCl [Mometasone furoate]  0.993 ± 0.085
19. CN(C)CC/C=C1\c2ccccc2CSc2ccccc21 [Dosulepin hydrochloride]  0.995 ± 0.03
20. CC(NCCC(c1ccccc1)c1ccccc1)c1ccccc1 (stereo not given) [Fendiline hydrochloride]  1 ± 0.036
21. Nc1c(Br)cc(Br)cc1CN[C@H]1CC[C@H](O)CC1 [Ambroxol hydrochloride]  1.003 ± 0.0037
22. CC(C)NCC(O)c1ccc(O)c(O)c1 (single isomer, unassigned; (+)) [(+)-Isoproterenol (+)-bitartrate salt]  1 ± 0.015
23. c1cnc(N2CCN(Cc3ccc4c(c3)OCO4)CC2)nc1 [Piribedil hydrochloride]  1.01 ± 0.055
24. NC(Cc1cc(I)c(Oc2cc(I)c(O)c(I)c2)c(I)c1)C(=O)O (stereo not given) [Thyroxine (L)]  1.02 ± 0.029
25. CC(=O)/N=c1/sc(S(N)(=O)=O)nn1C [Methazolamide]  1.02 ± 0.014
26. CCC(=O)O[C@@H](O[P@](=O)(CCCCc1ccccc1)CC(=O)N1C[C@H](C2CCCCC2)C[C@H]1C(=O)O)C(C)C [Fosinopril]  1.03 ± 0.013
27. NS(=O)(=O)c1cc(C(=O)O)cc(N2CCCC2)c1Oc1ccccc1 [Piretanide]  1.03 ± 0.038
28. O=C(c1ccc(F)cc1)C1CCN(CCn2c(=O)[nH]c3ccccc3c2=O)CC1 [Ketanserin tartrate hydrate]  1.03 ± 0.046
29. CC(C)(C)NC[C@@H](O)COc1cccc2c1CCCC2=O [(+) -Levobunolol hydrochloride]  1.03 ± 0.015
30. C[C@@H]1CN(c2c(F)c(N)c3c(=O)c(C(=O)O)cn(C4CC4)c3c2F)C[C@H](C)N1 [Sparfloxacin]  1.04 ± 0.024
31. CCN(CC)CCOC(=O)c1ccc(N)cc1 [Procaine hydrochloride]  1.081 ± 0.0098
32. O=C1CCc2ccc(OCCCCN3CCN(c4cccc(Cl)c4Cl)CC3)cc2N1 [Aripiprazole]  1.08 ± 0.033
33. COc1cc(C(=O)OCCCN2CCCN(CCCOC(=O)c3cc(OC)c(OC)c(OC)c3)CC2)cc(OC)c1OC [Dilazep dihydrochloride]  1.08 ± 0.089
34. O=C(Oc1cccc2cccnc12)c1ccccc1 [Benzoxiquine]  1.1 ± 0.022
35. C#C[C@]1(O)CC[C@H]2[C@@H]3CCC4=Cc5oncc5C[C@]4(C)[C@H]3CC[C@@]21C [Danazol]  1.1 ± 0.12
36. Clc1ccc(C(Cn2ccnc2)OCc2ccsc2Cl)c(Cl)c1 (stereo not given) [Tioconazole]  1.21 ± 0.085
37. O=C(COc1ccc(Cl)cc1)N1CCN(Cc2ccc3c(c2)OCO3)CC1 [Fipexide hydrochloride]  1.24 ± 0.11
38. CCN(CC)C(=O)/C(C#N)=C/c1cc(O)c(O)c([N+](=O)[O-])c1 [Entacapone]  1.28 ± 0.14
39. C[C@]12CC[C@@H]3c4ccc(O)cc4CC[C@H]3[C@@H]1CC[C@@H]2O [Estradiol-17 beta]  1.29 ± 0.22
40. C=C1C(=O)O[C@H]2[C@H]1CC/C(C)=C/CC[C@@]1(C)O[C@@H]21 [Parthenolide]  1.4 ± 0.038
